# The list is not random: actives were taken first. Their share in the collection is about 1.3%.
# NCOA1 inh – SRC1 coactivator transcriptional activity inhibitors, primary screen, cell-based, luminescence. Nuclear receptor coactivator 1 (Homo sapiens), Q15788. HEK293 GAL4-SRC1 luciferase reporter. inhibition, % at 3.6 µM. 360,000 compounds, 0.12% hits. AID 588354, 2011;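 active = inhibition above the campaign mean plus 3 SD, with each screening campaign given its own cutoff, cut at about 60% in these data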;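 note: 0% = DMSO treated cells and 100% = gossypol at 36 µM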
# NR5A2 inv ag – LRH-1 (NR5A2) inverse agonists, primary screen, cell-based, luminescence, HEK293T, StAR-luciferase reporter; inhibition, % at 3.6 µM; 360,000 compounds, 0.13% hits; LRH-1 transfected, 24 h; AID 602396, 2012;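 active = inhibition above the mean inhibition of all tested compounds plus 3 SD, cut at about 73% in these data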;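 note: 0% = DMSO wells and 100% = reporter-only cells lacking LRH-1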
# COUP-TFII inh – NR2F2 transcriptional activity inhibitors, primary screen, cell-based, luciferase reporter, HEK293T, luminescence; COUP transcription factor 2 (Homo sapiens), P24468; HEK293T NGFI-A luciferase reporter; inhibition, % at 8.6 µM; 370,000 compounds, 0.7% hits; AID 686940, 2013;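 active = inhibition above a per-plate cutoff, mean inhibition of test wells between control levels plus 3 SD, cut at about 38% in these data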;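 note: cells cotransfected with COUP-TFII expression vector driving the NGFI-A reporter; 0% = median of COUP-TF2 test wells and 100% = reporter-only cells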
# Gli-Sufu antag – Gli-Sufu pathway antagonists, primary screen, luciferase luminescence, Sufu-KO-LIGHT cells, uHTS. Sufu-KO-LIGHT fibroblasts, Gli luciferase reporter luminescence. inhibition, % at 5 µM. 340,000 compounds, 0.74% hits. AID 588413, 2011;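 active = inhibition above about 55%, limit read from the data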;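 note: 0% = DMSO-treated cells and 100% = wells with medium but no cells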
# NCOA3 inh – SRC3 coactivator transcriptional activity inhibitors, primary screen, cell-based, luminescence | Nuclear receptor coactivator 3 (Homo sapiens), Q9Y6Q9 | HEK293 GAL4-SRC3 luciferase reporter | inhibition, % at 3.6 µM | 360,000 compounds, 0.17% hits | AID 588352, 2011;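 active = inhibition above a per-campaign cutoff, the mean of all compounds plus 3 SD, cut at about 60% in these data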;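 note: 0% = DMSO-treated cells and 100% = gossypol-treated cells at 36 µM; higher means less SRC3-driven luciferase light from the GAL4 reporter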
# NCOA2 inhibitor – inhibition of GAL4-SRC2 driven luciferase reporter, primary screen, SRC2 inhibitor project, cell-based, luminescence. Nuclear receptor coactivator 2 (Homo sapiens), Q15596. 370,000 compounds, 0.17% hits. AID 651957, 2012. HEK293 GAL4-SRC2 luciferase reporter. inhibition, % at 9 µM;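 active = inhibition above the mean inhibition of all tested compounds plus 3 SD, set per campaign, cut at about 52% in these data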;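 note: 0% = DMSO treated cells and 100% = cells given Gossypol at 36 µM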
# Gli-Sufu confirm – Gli-SUFU pathway antagonists, confirmation, single concentration, luciferase luminescence, Sufu-KO-LIGHT cells. shares compounds with Gli-Sufu antag. Gli luciferase reporter. inhibition, % at 5 µM. 2,500 compounds, 40% hits;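 active = mean inhibition at 5 µM reaching about 45%, limit read from the data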;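 note: plate controls were DMSO-treated cells for no effect and wells lacking cells for full effect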
# Gli cytotox – cytotoxicity in Sufu-KO-LIGHT cells, confirmation, cytotoxicity control for Gli-SUFU antagonist project, cell-based, ATP luminescence, single concentration. shares compounds with Gli-Sufu antag. 2,500 compounds, 32% hits. cytotoxicity, % at 5 µM. AID 651994, 2013;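 active = mean cytotoxicity at 5 µM above about 25%, limit read from the data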;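 note: cells exposed to compound overnight for roughly 16 to 18 hours; plate controls were DMSO wells with cells for no effect and medium without cells for full effect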
# Wnt3a counter – Wnt3a reporter signal inhibition, confirmation, counter-screen for Gli-SUFU antagonist project, Wnt-LIGHT cells, luminescence, single concentration. inhibition, % at 6.25 µM. Wnt3a-driven luciferase reporter. shares compounds with Gli-Sufu antag. 2,500 compounds, 20% hits;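 active = mean inhibition above about 25%, limit read from the data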
# * marks the source's active call; other numbers are inactive results; . = not tested or not shown.
SMILES,NCOA1 inh,NR5A2 inv ag,COUP-TFII inh,Gli-Sufu antag,NCOA3 inh,NCOA2 inhibitor,Gli-Sufu confirm,Gli cytotox,Wnt3a counter
O=C(Cn1ccc([N+](=O)[O-])n1)c1ccccc1,1.7,-13.1,-1.3,50.7,10.9,-5.2,8.5,20.6,-5.1
COc1cc(NC(=O)c2cc3ccccc3cc2O)c(OC)cc1Cl,-28.6,22.8,30.8,26.3,-12.5,15.3,.,.,.
CC1=C(C(=O)Nc2ccccc2C)C(c2ccc(C)o2)C2=C(CCCC2=O)N1 (stereo unspecified),8.1,-11.3,-2.6,97.3*,2.9,0.6,14.9,6.1,34.6*
CCc1ccc(CN(C)C(=O)c2cc(COc3c(F)cccc3F)on2)cc1,11.6,-9.3,-1.2,-2.9,6.4,-13.5,.,.,.
C=CCn1c(SCC(=O)NC2CCS(=O)(=O)C2)nc2scc(C3CC3)c2c1=O (stereo unspecified),-0.7,-16.4,0.8,-1.8,11.8,2.4,.,.,.
Cc1oc(C(C)(C)C)cc1C(=O)NCc1ccc2c(c1)OCO2,-2.8,-7.8,9.3,-3.8,11.5,-3.9,.,.,.
COC(=O)[C@]12C[C@H](CC(=O)NCC34CC5CC(CC(C5)C3)C4)C(=O)N(Cc3ccco3)C1=C[C@H](C1CCCC1)O[C@@H]2C,.,.,6.7,.,.,-24.8,.,.,.
CSC1=NCCN1C(=O)Cc1ccc(-c2ccccc2)cc1,-14.6,-44.0,-15.4,62.4*,-1.1,-1.5,23.4,13.3,-93.9
COc1ccc(S(=O)(=O)N2CCN(Cc3cccc(OC)c3)CC2)cc1,7.7,-0.5,7.8,62.1*,6.3,3.9,22.6,-3.3,8.1
COc1ccccc1-c1nnc(SCC(=O)Nc2ccc(Cl)cc2Cl)o1,-19.2,0.0,11.7,2.8,-9.4,-9.3,.,.,.
O=C(NCC(c1ccco1)N1CCCC1)c1sc2ccccc2c1Cl (stereo unspecified),-0.7,-33.9,1.1,51.3,-15.9,5.2,15.7,11.1,-81.1
COc1ccc(OC)c(CN2C(=O)CSCCC2(C)c2nnnn2C2CCCC2)c1 (stereo unspecified),.,.,0.6,.,.,2.0,.,.,.
COc1ccc(NS(=O)(=O)c2cccc(NC(=O)c3ccc(S(=O)(=O)N4CCCCCC4)cc3)c2)cc1,20.1,44.3,.,60.8*,20.8,.,63.3*,17.2,28.3*
CCOC(=O)c1c(C)[nH]c(C)c1S(=O)(=O)N(C)CC(=O)NCc1cccc(C)c1,4.0,-2.7,-11.9,51.5,-6.9,7.1,4.8,-3.8,-23.3
COc1ccc(C(=O)N2CC(=O)Nc3ccc(F)cc3C2c2ccccc2)cc1 (stereo unspecified),11.0,0.6,11.1,67.2*,-9.2,-14.8,20.1,6.1,-8.3
CCN(CC)S(=O)(=O)c1ccc(S(=O)(=O)Nc2c(C)nn(C)c2C)cc1,5.3,26.9,37.0,65.5*,19.5,25.2,54.3*,18.2,25.4*
COC(=O)[C@]12C[C@H](CC(=O)N3CCN(C(=O)c4ccco4)CC3)C(=O)N(Cc3ccco3)C1=C[C@H](C(C)(C)C)O[C@@H]2C,.,.,-0.8,.,.,-6.8,.,.,.
CCC(C)(C)n1nnnc1C(c1cc2ccc(OC)cc2[nH]c1=O)N1CCc2ccccc21 (stereo unspecified),3.7,23.4,-25.6,55.7*,0.3,17.4,27.4,10.7,-3.1
CCCC(=O)NC(c1ccc(N(C)C)cc1)c1c(O)ccc2ccccc12 (stereo unspecified),2.2,7.5,3.8,-3.5,5.1,22.8,.,.,.

# Screens deposited in PubChem by several laboratories.
